# Results taken from PubChem BioAssay AID1159580 (chemical genetic matrix, 2015).
# Screen size: about 5,500 compounds; about 2,000 (36%) were called active. Inconclusive results (about 18%) are left out. Some of the results follow. Values without a mark were called inactive. Cut-off read from the data, not from the text of the source: active = normalized growth mostly below about 0.91 (no sharp cut-off); inconclusive = no clear call, values can overlap the other calls; inactive = mostly above about 0.92.
# Experiment: chemical genetic growth profiling, strain panel (AID 1159580);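 note: tested at 20 µM; growth read once vehicle control cultures reached saturation at 30 °C; 1 = growth at the plate median or of vehicle wells; lower values mean less growth of the strain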
# Details: growth OD
smiles,measurement,setting,value
c1cc2c(cc1[C@H]1OC[C@H]3[C@@H]1CO[C@H]3c1ccc3c(c1)OCO3)OCO2,normalized growth,"S. cerevisiae deletion strains, locus YJR075W, strain HOC1, hits give low values",0.914
same,normalized growth,"S. cerevisiae deletion strains, locus YKL009W, strain mrt4, hits give low values",0.922
same,normalized growth,"S. cerevisiae deletion strains, locus YKL068W, hits give low values",0.929 (active)
same,normalized growth,"S. cerevisiae deletion strains, locus YKL085W, strain MDH1 (second series), hits give low values",0.915 (active)
same,normalized growth,"S. cerevisiae deletion strains, locus YKL085W, strain MDH1, hits give low values",0.915 (active)
same,normalized growth,"S. cerevisiae deletion strains, locus YKL160W, strain elf1, hits give low values",0.878 (active)
same,normalized growth,"S. cerevisiae deletion strains, locus YKL190W, strain CNB1, hits give low values",0.947
same,normalized growth,"S. cerevisiae deletion strains, locus YKR001C, strain vps1, hits give low values",0.683 (active)
same,normalized growth,"S. cerevisiae deletion strains, locus YKR026C, strain gcn3, hits give low values",0.916 (active)
same,normalized growth,"S. cerevisiae deletion strains, locus YKR091W, strain srl3, hits give low values",0.899 (active)
same,normalized growth,"S. cerevisiae deletion strains, locus YLL001W, strain dnm1, hits give low values",0.887 (active)
same,normalized growth,"S. cerevisiae deletion strains, locus YLL026W, hits give low values",0.922 (active)
same,normalized growth,"S. cerevisiae deletion strains, locus YLL041C, strain sdh2, hits give low values",0.926 (active)
same,normalized growth,"S. cerevisiae deletion strains, locus YLR027C, strain aat2, hits give low values",0.931
same,normalized growth,"S. cerevisiae deletion strains, locus YLR039C, strain RIC1, hits give low values",0.398 (active)
same,normalized growth,"S. cerevisiae deletion strains, locus YLR058C, strain SHM2, hits give low values",0.943
same,normalized growth,"S. cerevisiae deletion strains, locus YLR102C, strain apc9, hits give low values",0.923 (active)
same,normalized growth,"S. cerevisiae deletion strains, locus YLR113W, strain HOG1, hits give low values",0.865
same,normalized growth,"S. cerevisiae deletion strains, locus YLR221C, strain rsa3, hits give low values",0.886 (active)
same,normalized growth,"S. cerevisiae deletion strains, locus YLR258W, strain gsy2, hits give low values",0.914 (active)
same,normalized growth,"S. cerevisiae deletion strains, locus YLR262C, strain YPT6 (second series), hits give low values",0.455 (active)
same,normalized growth,"S. cerevisiae deletion strains, locus YLR262C, strain YPT6, hits give low values",0.415 (active)
same,normalized growth,"S. cerevisiae deletion strains, locus YLR268W, strain sec22, hits give low values",0.833 (active)
same,normalized growth,"S. cerevisiae deletion strains, locus YLR320W, strain mms22, hits give low values",0.732 (active)
same,normalized growth,"S. cerevisiae deletion strains, locus YLR330W, strain CHS5, hits give low values",0.816 (active)
same,normalized growth,"S. cerevisiae deletion strains, locus YLR342W, strain FKS1 (second series), hits give low values",0.77 (active)
same,normalized growth,"S. cerevisiae deletion strains, locus YLR342W, strain FKS1, hits give low values",0.9 (active)
same,normalized growth,"S. cerevisiae deletion strains, locus YLR357W, strain rsc2, hits give low values",0.951
same,normalized growth,"S. cerevisiae deletion strains, locus YLR370C, strain arc18, hits give low values",0.914
same,normalized growth,"S. cerevisiae deletion strains, locus YLR371W, strain rom2, hits give low values",0.912
same,normalized growth,"S. cerevisiae deletion strains, locus YLR384C, strain iki3, hits give low values",0.936
same,normalized growth,"S. cerevisiae deletion strains, locus YLR418C, strain cdc73, hits give low values",0.692 (active)
same,normalized growth,"S. cerevisiae deletion strains, locus YML016C, strain PPZ1, hits give low values",0.947
same,normalized growth,"S. cerevisiae deletion strains, locus YML032C, strain rad52, hits give low values",0.902 (active)
same,normalized growth,"S. cerevisiae deletion strains, locus YML120C, strain ndi1, hits give low values",0.897 (active)
same,normalized growth,"S. cerevisiae deletion strains, locus YML124C, strain tub3, hits give low values",0.902 (active)
same,normalized growth,"S. cerevisiae deletion strains, locus YMR058W, strain fet3, hits give low values",0.896 (active)
same,normalized growth,"S. cerevisiae deletion strains, locus YMR078C, strain ctf18, hits give low values",0.892 (active)
same,normalized growth,"S. cerevisiae deletion strains, locus YMR125W, strain sto1, hits give low values",0.826 (active)
same,normalized growth,"S. cerevisiae deletion strains, locus YMR129W, hits give low values",0.925
same,normalized growth,"S. cerevisiae deletion strains, locus YMR205C, strain PFK2, hits give low values",0.774 (active)
same,normalized growth,"S. cerevisiae deletion strains, locus YMR223W, strain ubp8, hits give low values",0.914
same,normalized growth,"S. cerevisiae deletion strains, locus YMR231W, strain pep5, hits give low values",0.934
same,normalized growth,"S. cerevisiae deletion strains, locus YMR307W, strain GAS1, hits give low values",0.9
same,normalized growth,"S. cerevisiae deletion strains, locus YNL067W, strain RPL9B, hits give low values",0.957
same,normalized growth,"S. cerevisiae deletion strains, locus YNL071W, strain lat1, hits give low values",0.614 (active)
same,normalized growth,"S. cerevisiae deletion strains, locus YNL128W, strain TEP1, hits give low values",1.01
same,normalized growth,"S. cerevisiae deletion strains, locus YNL153C, strain GIM3, hits give low values",0.822 (active)
same,normalized growth,"S. cerevisiae deletion strains, locus YNL183C, strain NPR1, hits give low values",0.925
same,normalized growth,"S. cerevisiae deletion strains, locus YNL209W, strain ssb2, hits give low values",0.958
same,normalized growth,"S. cerevisiae deletion strains, locus YNL233W, strain BNI4, hits give low values",0.882
same,normalized growth,"S. cerevisiae deletion strains, locus YNL248C, strain rpa49, hits give low values",0.948
same,normalized growth,"S. cerevisiae deletion strains, locus YNL250W, strain rad50, hits give low values",0.929
same,normalized growth,"S. cerevisiae deletion strains, locus YNL271C, strain bni1, hits give low values",0.932
same,normalized growth,"S. cerevisiae deletion strains, locus YNL298W, strain CLA4, hits give low values",0.922
same,normalized growth,"S. cerevisiae deletion strains, locus YNL307C, strain MCK1, hits give low values",0.797 (active)
same,normalized growth,"S. cerevisiae deletion strains, locus YNL322C, strain KRE1 (second series), hits give low values",0.907
same,normalized growth,"S. cerevisiae deletion strains, locus YNL322C, strain KRE1, hits give low values",0.94
same,normalized growth,"S. cerevisiae deletion strains, locus YNR049C, strain mso1, hits give low values",0.917 (active)
same,normalized growth,"S. cerevisiae deletion strains, locus YNR052C, strain pop2, hits give low values",0.899 (active)
same,normalized growth,"S. cerevisiae deletion strains, locus YOL012C, strain htz1",0.632
same,normalized growth,"S. cerevisiae deletion strains, locus YOL147C, strain pex11, hits give low values",0.914 (active)
same,normalized growth,"S. cerevisiae deletion strains, locus YOR001W, strain rrp6, hits give low values",0.945
same,normalized growth,"S. cerevisiae deletion strains, locus YOR061W, strain CKA2, hits give low values",0.948
same,normalized growth,"S. cerevisiae deletion strains, locus YOR069W, strain VPS5, hits give low values",0.962
same,normalized growth,"S. cerevisiae deletion strains, locus YOR070C, strain gyp1, hits give low values",0.908 (active)
same,normalized growth,"S. cerevisiae deletion strains, locus YOR080W, strain dia2, hits give low values",0.909 (active)
same,normalized growth,"S. cerevisiae deletion strains, locus YOR083W, strain WHI5, hits give low values",0.877 (active)
same,normalized growth,"S. cerevisiae deletion strains, locus YOR106W, strain vam3, hits give low values",0.908
same,normalized growth,"S. cerevisiae deletion strains, locus YOR136W, strain idh2, hits give low values",0.973
same,normalized growth,"S. cerevisiae deletion strains, locus YOR144C, strain elg1, hits give low values",0.907 (active)
same,normalized growth,"S. cerevisiae deletion strains, locus YOR184W, strain ser1, hits give low values",0.624 (active)
same,normalized growth,"S. cerevisiae deletion strains, locus YOR231W, strain MKK1, hits give low values",0.897
same,normalized growth,"S. cerevisiae deletion strains, locus YOR265W, strain rbl2, hits give low values",0.906 (active)
same,normalized growth,"S. cerevisiae deletion strains, locus YOR270C, strain vph1, hits give low values",0.639 (active)
same,normalized growth,"S. cerevisiae deletion strains, locus YOR290C, strain snf2, hits give low values",0.828 (active)
same,normalized growth,"S. cerevisiae deletion strains, locus YOR316C, strain cot1, hits give low values",0.912 (active)
same,normalized growth,"S. cerevisiae deletion strains, locus YPL051W, strain arl3, hits give low values",0.865 (active)
same,normalized growth,"S. cerevisiae deletion strains, locus YPL055C, strain LGE1, hits give low values",0.923
same,normalized growth,"S. cerevisiae deletion strains, locus YPL078C, strain atp4, hits give low values",0.863 (active)
same,normalized growth,"S. cerevisiae deletion strains, locus YPL106C, strain sse1, hits give low values",0.886
same,normalized growth,"S. cerevisiae deletion strains, locus YPL240C, strain hsp82, hits give low values",0.919 (active)
same,normalized growth,"S. cerevisiae deletion strains, locus YPL241C, strain CIN2, hits give low values",0.945
same,normalized growth,"S. cerevisiae deletion strains, locus YPL256C, strain CLN2, hits give low values",0.898
same,normalized growth,"S. cerevisiae deletion strains, locus YPR119W, strain clb2, hits give low values",0.914 (active)
same,normalized growth,"S. cerevisiae deletion strains, locus YPR141C, strain kar3, hits give low values",0.897 (active)
same,normalized growth,"S. cerevisiae deletion strains, locus YPR163C, strain tif3, hits give low values",0.866 (active)
same,normalized growth,"S. cerevisiae deletion strains, locus YPR167C, strain met16, hits give low values",0.887 (active)
same,normalized growth,"S. cerevisiae deletion strains, strain wtn01, hits give low values",0.854 (active)
same,normalized growth,"S. cerevisiae strains, strain wild type, hits give low values",0.93
